Results on nine compounds are retold here after PubChem BioAssay AID1117308 (National Center for Advancing Translational Sciences (NCATS), 2015).

The other results are listed elsewhere or left out. Calls of active or inactive are those of the source. Calls follow the shape of the full dose curve.

For the test the following is noted: Ebola pseudovirus entry assay, ratio channel.
In general, AC50 refers to the concentration at which the activity in the assay is half-maximal. With `CO[C@]12CC[C@@]3(C[C@@H]1[C@](C)(O)C(C)(C)C)[C@@H]1Cc4ccc(O)c5c4[C@@]3(CCN1CC1CC1)[C@H]2O5`, the half-maximal activity concentration (AC50) is 9.87 µM (active).

In the case of `CCCC(C(=O)OCCN(CC)CC)(c1ccccc1)c1ccccc1`, the AC50 is 4.85 µM (active).

As to `CN(C(=O)CN(CCO)CC(=O)N(C)C(C)(C)Cc1ccccc1)C(C)(C)Cc1ccccc1`, the AC50 is 6.11 µM (active).

In the case of `CCCCN(CCCC)CCC(O)c1cc2c(Cl)cc(Cl)cc2c2cc(C(F)(F)F)ccc12` (centres undefined), the AC50 was 13.7 µM (active).

For `CO[C@H]1C[C@@H]2CC[C@@H](C)[C@@](O)(O2)C(=O)C(=O)N2CCCC[C@@H]2C(=O)O[C@H]([C@@H](C)C[C@@H]2CC[C@H](O)[C@H](OC)C2)CC(=O)[C@H](C)C=C(C)[C@@H](O)[C@@H](OC)C(=O)[C@H](C)C[C@H](C)C=CC=CC=C1C`, the result was inactive.

As for `CCN(CC)CCCC(C)Nc1ccnc2cc(Cl)ccc12` (centres undefined), the half-maximal activity concentration (AC50) was 15.3 µM (active).

For the compound `Clc1ccc(C(Cn2ccnc2)OCc2ccsc2Cl)c(Cl)c1` (centres undefined), the half-maximal activity concentration (AC50) is 13.7 µM (active).

In the case of `CC[C@]1(O)C[C@@H]2CN(CCc3c([nH]c4ccccc34)[C@@](C(=O)OC)(c3cc4c(cc3OC)N(C)[C@H]3[C@@](O)(C(=O)OC)[C@H](OC(C)=O)[C@]5(CC)C=CCN6CC[C@]43[C@@H]65)C2)C1`, the half-maximal activity concentration (AC50) is 0.137 µM (active).

In the case of `COc1ccccc1OCCNCC(O)COc1cccc2[nH]c3ccccc3c12` (centres undefined), the concentration at half-maximal activity (AC50) is 17.2 µM (active).
